Records with an inconclusive call do not appear. Where a call stands in place of a potency, no number is given. Active and inactive are the calls of the source. Calls come from the whole dose curve; as a rule, active = well fitted inhibition curve with a large enough effect; inconclusive = small, poorly fitted or top-dose-only effect; inactive = flat fitted curve, though single readings scatter.
Each molecule was assayed on NIH3T3 (assay: Cytotoxic Profiling of Annotated Libraries Using Quantitative High-Throughput Screening (AID 1296008; note: potency is the fitted concentration of half-maximal effect)). Conditions: Five cell lines viability, CellTiter-Glo ATP luminescence, 48-72 h; max response: active compounds read low.
Summary of the method: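 Compounds were pin-transferred onto cells and incubated 48 or 72 hr at 37 degree Celsius, 95% humidity. CellTiter-Glo was added, plates sat 10 min at room temperature, then ATP-coupled luminescence was imaged as the viability read-out.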
Note: nearly all actives have a fitted effect of over 60% in size.

SMILES | max response | Potency
CC(C(=O)O)c1cccc(Oc2ccccc2)c1 (stereo unspecified) | -0.596% (inactive) | 
CCCCc1cc2ccccc2c(OCCN(C)C)n1 | -15.9% (inactive) | 
NCCNC(=O)c1ccc(Cl)cn1 | 2.21% (inactive) | 
CCc1oc2ccccc2c1C(=O)c1cc(Br)c(O)c(Br)c1 | -25.3% (inactive) | 
Nc1nc(Cl)nc2c1ncn2[C@@H]1O[C@H](CO)[C@@H](O)[C@@H]1F |  | 1190 nM (active)
CC(O)Cn1cnc2c1c(=O)n(C)c(=O)n2C (stereo unspecified) | -9.57% (inactive) | 
CC(=O)Nc1ccc(S(=O)(=O)Nc2ccc([N+](=O)[O-])cc2)cc1 | 3.15% (inactive) | 
COc1ccc(C(=O)c2ccccc2O)c(O)c1 | 1.03% (inactive) | 
CCCCN1C[C@H](O)[C@@H](O)[C@H](O)[C@H]1CO | -2.42% (inactive) | 

The molecules below were run on HACAT (assay: qHTS assay to identify novel small-molecules to repurpose for Merkel cell carcinoma treatment (AID 1296009)). Conditions: MCC and control cell lines, CellTiter-Glo viability, 72 h; at 44.8 µM (top of the series) unless noted.
Summary of the method: (§1)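 Cells exposed to NPC (8-point) and MIPE (11-point) compound dilutions for 72 hr at 37 degree celsius; viability read by CellTiter-Glo luminescence, normalized to no-cell and DMSO in-plate controls.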

SMILES | outcome
C/C=C/c1ccc(O)c(OC)c1 | inactive
CC(=C(CCOC(=O)C(C)C)SSC(CCOC(=O)C(C)C)=C(C)N(C=O)Cc1cnc(C)nc1N)N(C=O)Cc1cnc(C)nc1N | inactive
O=C1C(CCS(=O)c2ccccc2)C(=O)N(c2ccccc2)N1c1ccccc1 (stereo unspecified) | inactive
Cc1c[nH]c2ccccc12 | inactive
CCC(CC)(CC(=O)Nc1cccc(/C=C/c2nc(C3CCC3)cs2)c1)C(=O)O | inactive
CC1(COc2ccc(CC3SC(=O)NC3=O)cc2)CCCCC1 (stereo unspecified) | inactive
CN(C)CCOC(=O)C(c1ccccc1)C1(O)CCCC1 (stereo unspecified) | inactive
CCN(CC)CCOc1ccccc1C(=O)CCc1ccccc1 | inactive
CC(=O)Nc1ccc(OCC(O)CNC(C)C)cc1 (stereo unspecified) | inactive
Cc1cc(NS(=O)(=O)c2ccc(N)cc2)nc(C)n1 | inactive
CCCCc1cc2ccccc2c(OCCN(C)C)n1 | inactive
NCCNC(=O)c1ccc(Cl)cn1 | inactive
CCc1oc2ccccc2c1C(=O)c1cc(Br)c(O)c(Br)c1 | inactive
CC(=O)Nc1ccc(S(=O)(=O)Nc2ccc([N+](=O)[O-])cc2)cc1 | inactive

What follows are molecules tested on HEK293T in the same assay as above. Conditions: MCC and control cell lines, CellTiter-Glo viability, 72 h; at 44.8 µM (top of the series) unless noted.
Summary of the method: as §1

SMILES | outcome
CN(C)CCOC(=O)C(c1ccccc1)C1(O)CCCC1 (stereo unspecified) | inactive
CCCCN=C(N)N=C(N)N | inactive
COc1ccc(CCN(C)CCCN2CCc3cc(OC)c(OC)cc3CC2=O)cc1OC | inactive

Source: PubChem BioAssay (NCATS)
